# Laboratory results: PubChem BioAssay (EPA / NIEHS)
# Inconclusive results are not listed. The source made the active and inactive calls. Rule for the calls, unless noted: active = hit-call score of the fitted dose curve at least 0.9, where 1 is the maximum; inconclusive = response in the unintended direction; inactive = score below 0.9.
# Key:
# [1] = target: Retinoic acid receptor alpha (Homo sapiens) (UniProt P10276); experiment: NVS_NR_hRARa_Agonist: NovaScreen (NVS) Nuclear Receptor Binding Assay for human Retinoic Acid Alpha Receptor Agonism (RAR) (AID 2283361)
# Outline: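 Compounds screened at 25 uM, duplicate, then in concentration series if active. Detection: TR-FRET gain of signal versus DMSO after 2 h with cell-free extracted RARα.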
# [2] = target: guinea pig Sigma Receptor, Non-selective Binding, SIGMAR1 (gene 100135589) (UniProt Q60492); experiment: NVS_OR_gSIGMA_NonSelective: NovaScreen (NVS) Nuclear Receptor Binding Assay for guinea pig Sigma Receptor, Non-selective Binding (AID 2283367)
# Outline: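 Test chemicals were screened in duplicate at 25 uM, then in concentration series if active, against radioligand binding to guinea pig brain membranes; filtration and scintillation counting at 1 h measured remaining bound ligand.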
# [3] = target: Peroxisome proliferator-activated receptor gamma (Homo sapiens) (UniProt P37231); experiment: NVS_NR_hPPARg: NovaScreen (NVS) Nuclear Receptor Binding Assay for human Peroxisome Proliferator-activated Receptor gamma (PPARg) (AID 2283370)
# Outline: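 Cell-free fluorescence polarization binding to human PPARg protein, read 2 h after dosing. Primary screen in duplicate at 25 uM, actives followed in concentration series; loss of signal relative to DMSO scored.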
# [4] = target: human Norepinephrine Transporter (NET), SLC6A2 (gene 6530) (UniProt P23975); experiment: NVS_TR_hNET: NovaScreen (NVS) Transporter Assay for human Norepinephrine Transporter (NET) (AID 2283377);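 note: cell-free membrane protein extracted from CHO cells expressing human NET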;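 for AC50: displacement of radioligand from human NET seen as loss of scintillation signal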
# Outline: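 In this cell-free binding screen, chemicals at 25 uM (duplicate) compete with a radioligand for CHO-derived human NET over 1 hour, with filter-based radiodetection.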
# [5] = target: Estrogen receptor beta (Homo sapiens) (UniProt Q92731); experiment: OT_ER_ERbERb_1440: Odyssey Thera (OT) 24-hour HEK293T Protein-Complementation Assay for Estrogen Receptor-beta/-beta Homodimer (AID 2283380);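 note: fluorescence gain from ER beta LBD homodimer complementation read by laser scanning cytometry; scored as signal increase over DMSO baseline for both agonists and antagonists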
# Outline: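 HEK293T cells stably expressing human ER-beta LBD (aa 310-547) PCA homodimer pair, dosed 24 h; formaldehyde-fixed, Draq5-stained. Readout: increase in nuclear (agonist) or nuclear plus cytoplasmic (antagonist) fluorescence intensity versus DMSO, gain-of-signal fitting.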
# [6] = target: Estrogen receptor (Homo sapiens) (UniProt P03372); experiment: OT_ERa_GFPERaERE_0480: Odyssey Thera (OT) 8-hour HeLa Transcription Induction Assay for Estrogen Receptor (AID 2283381; active = hit-call score of the fitted dose curve at least 0.9, where 1 is the maximum; inactive = score below 0.9)
# Outline: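 Fluorescence microscopy with high-content image analysis measures ERE-driven GFP induction in HeLa cells at 8 h post-dose. Increases fitted against DMSO baseline.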
# PGR (gene 5241) = PGR (gene 5241) (UniProt P06401); experiment: NVS_NR_hPR: NovaScreen (NVS) Nuclear Receptor Binding Assay for human Progestron Receptor (PR) (AID 2283360);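 note: active means loss of bound radioligand signal versus DMSO baseline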
# Outline: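 T47D-derived receptor preparation, cell-free, with tritiated or iodinated radioligand displacement measured by scintillation 18 h post-dosing. Single 25 uM duplicate screen, then concentration series; signal loss relative to DMSO.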
# [7] = target: mouse Estrogen Receptor alpha (Era), Esr1 (gene 13982) (UniProt P19785); experiment: NVS_NR_mERa: NovaScreen (NVS) Nuclear Receptor Binding Assay for mouse Estrogen Receptor alpha (Era) (AID 2283378);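 note: hit means loss of bound radioligand signal relative to DMSO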
# Outline: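 Cell-free radioligand competitive displacement binding, read by filter-based scintillation counting 18 h after dosing. Primary screen run in duplicate at 25 uM, actives retested in concentration series; loss of signal versus DMSO.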
# [8] = target: Agonist Androgen Response Element (ARE), AR (gene 367) (UniProt P10275); experiment: OT_AR_ARELUC_AG_1440: Odyssey Thera (OT) 24-hour CHO-K1 Luciferase Assay for Agonist Androgen Response Element (ARE) (AID 2283379)
# Outline: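 Luminescence increase above DMSO, read after a 24 h compound treatment of CHO-K1 cells expressing an androgen response element luciferase reporter, gives the single primary endpoint; concentration-response fitting used the positive direction.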
# [9] = target: human Peroxisome Proliferator-activated Receptor alpha (PPARa), PPARA (gene 5465) (UniProt Q07869); experiment: NVS_NR_hPPARa: NovaScreen (NVS) Nuclear Receptor Binding Assay for human Peroxisome Proliferator-activated Receptor alpha (PPARa) (AID 2283359);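 note: activity means loss of TR-FRET signal versus DMSO baseline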
# Outline: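 One-hour incubation, cell-free extracted protein, TR-FRET binding readout; signal loss vs DMSO scored. Screen: 25 uM duplicates, confirmatory dose series for actives.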
# [10] = target: human Adenosine Transporter (Adot), SLC29A1 (gene 2030) (UniProt Q99808); experiment: NVS_TR_hAdoT: NovaScreen (NVS) Transporter Assay for human Adenosine Transporter (Adot) (AID 2283368)
# Outline: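 Binding displacement on U937 extracted protein, read 1 h post-dose by filtration and scintillation counting. Primary duplicate test at 25 uM, then singleton concentration series with 50 uM top; DMSO baseline.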
# [11] = tested on: guinea pig Dopamine Transporter (DAT), gene 100714898; experiment: NVS_TR_gDAT: NovaScreen (NVS) Transporter Assay for guinea pig Dopamine Transporter (DAT) (AID 2283369);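 note: active compounds lower bound radioligand signal relative to DMSO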
# Outline: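 Guinea pig striatal membranes, cell-free radioligand binding with filter-based scintillation counting, read 2 h after dosing. Loss of signal versus DMSO baseline; single-concentration primary (25 uM) then concentration-response up to 50 uM.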
# [12] = target: human Dopamine Transporter (DAT), SLC6A3 (gene 6531) (UniProt Q01959); experiment: NVS_TR_hDAT: NovaScreen (NVS) Transporter Assay for human Dopamine Transporter (DAT) (AID 2283374);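 note: activity means loss of bound radioligand signal relative to DMSO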
# Outline: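 Extracted human SLC6A3 protein incubated 1 h with radioligand and test chemical; bound fraction separated on filters and counted. Single 25 uM duplicate screen preceded concentration-response follow-up; positive and negative controls on every plate.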
# [13] = target: Glucocorticoid receptor (Homo sapiens) (UniProt P04150); experiment: NVS_NR_hGR: NovaScreen (NVS) Nuclear Receptor Binding Assay for human Glucocorticoid Receptor (GR) (AID 2283363);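 for AC50: activity is loss of specific radioligand binding signal relative to DMSO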
# Outline: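 Single-readout cell-free binding: radioligand plus extracted receptor, 16-hour dosing, filter radiodetection; 25 uM duplicate primary, concentration series secondary.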
# [14] = target: human Serotonin Transporter (SERT), SLC6A4 (gene 6532) (UniProt P31645); experiment: NVS_TR_hSERT: NovaScreen (NVS) Transporter Assay for human Serotonin Transporter (SERT) (AID 2283372)
# Outline: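 Human platelet membrane preparation; displacement of radioligand from serotonin transporter measured after 1 h by filtration and scintillation counting. Single 25 uM duplicate screen, then concentration series for actives, with DMSO as negative baseline.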
# [15] = target: Norway rat Vesicular Monoamine Transporter (VMAT2), neurotransmitter transporter, Slc18a2 (gene 25549) (UniProt Q01827); experiment: NVS_TR_rVMAT2: NovaScreen (NVS) Transporter Assay for Norway rat Vesicular Monoamine Transporter (VMAT2), neurotransmitter transporter (AID 2283376);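 note: actives lower the bound radioligand signal below the DMSO level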
# Outline: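 Binding endpoint from rat forebrain tissue, cell-free; 1 h incubation; filtered radioligand counted; 25 uM duplicate primary then dose series; DMSO negative control.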
# Sequence of Estrogen receptor (Homo sapiens) (P03372 whole entry, looked up): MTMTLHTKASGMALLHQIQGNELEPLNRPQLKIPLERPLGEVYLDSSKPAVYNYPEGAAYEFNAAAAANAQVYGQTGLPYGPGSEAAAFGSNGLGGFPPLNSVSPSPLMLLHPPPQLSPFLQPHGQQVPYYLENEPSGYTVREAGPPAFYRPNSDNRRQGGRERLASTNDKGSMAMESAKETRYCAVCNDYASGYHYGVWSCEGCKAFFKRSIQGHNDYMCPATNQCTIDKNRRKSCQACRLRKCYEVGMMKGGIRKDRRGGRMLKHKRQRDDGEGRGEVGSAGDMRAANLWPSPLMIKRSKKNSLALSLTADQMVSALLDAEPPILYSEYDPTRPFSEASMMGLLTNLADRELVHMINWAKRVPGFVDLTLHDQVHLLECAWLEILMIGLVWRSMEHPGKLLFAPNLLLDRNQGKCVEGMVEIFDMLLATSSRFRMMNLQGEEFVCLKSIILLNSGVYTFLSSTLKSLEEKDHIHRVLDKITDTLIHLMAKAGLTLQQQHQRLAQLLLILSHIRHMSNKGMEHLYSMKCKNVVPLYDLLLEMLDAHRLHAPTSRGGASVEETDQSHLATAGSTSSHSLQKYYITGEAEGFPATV
# Sequence of human Dopamine Transporter (DAT), SLC6A3 (gene 6531) (Q01959 whole entry, looked up): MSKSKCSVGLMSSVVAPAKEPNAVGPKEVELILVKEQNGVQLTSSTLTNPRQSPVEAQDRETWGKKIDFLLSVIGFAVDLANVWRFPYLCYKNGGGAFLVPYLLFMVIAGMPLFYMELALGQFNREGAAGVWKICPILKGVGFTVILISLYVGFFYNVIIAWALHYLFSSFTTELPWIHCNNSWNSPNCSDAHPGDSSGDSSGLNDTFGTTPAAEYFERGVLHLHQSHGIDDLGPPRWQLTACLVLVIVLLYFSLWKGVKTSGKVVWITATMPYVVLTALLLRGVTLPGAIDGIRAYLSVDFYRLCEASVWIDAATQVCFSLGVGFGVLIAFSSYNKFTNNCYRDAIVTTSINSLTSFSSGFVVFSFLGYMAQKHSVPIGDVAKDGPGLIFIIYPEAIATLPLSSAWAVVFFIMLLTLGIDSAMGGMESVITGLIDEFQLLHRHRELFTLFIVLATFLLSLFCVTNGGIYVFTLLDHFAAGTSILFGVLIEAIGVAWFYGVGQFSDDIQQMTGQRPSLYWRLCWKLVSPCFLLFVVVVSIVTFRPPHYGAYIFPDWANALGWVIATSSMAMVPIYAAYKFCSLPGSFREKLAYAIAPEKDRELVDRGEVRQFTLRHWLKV
# Sequence of mouse Estrogen Receptor alpha (Era), Esr1 (gene 13982) (P19785 whole entry, looked up): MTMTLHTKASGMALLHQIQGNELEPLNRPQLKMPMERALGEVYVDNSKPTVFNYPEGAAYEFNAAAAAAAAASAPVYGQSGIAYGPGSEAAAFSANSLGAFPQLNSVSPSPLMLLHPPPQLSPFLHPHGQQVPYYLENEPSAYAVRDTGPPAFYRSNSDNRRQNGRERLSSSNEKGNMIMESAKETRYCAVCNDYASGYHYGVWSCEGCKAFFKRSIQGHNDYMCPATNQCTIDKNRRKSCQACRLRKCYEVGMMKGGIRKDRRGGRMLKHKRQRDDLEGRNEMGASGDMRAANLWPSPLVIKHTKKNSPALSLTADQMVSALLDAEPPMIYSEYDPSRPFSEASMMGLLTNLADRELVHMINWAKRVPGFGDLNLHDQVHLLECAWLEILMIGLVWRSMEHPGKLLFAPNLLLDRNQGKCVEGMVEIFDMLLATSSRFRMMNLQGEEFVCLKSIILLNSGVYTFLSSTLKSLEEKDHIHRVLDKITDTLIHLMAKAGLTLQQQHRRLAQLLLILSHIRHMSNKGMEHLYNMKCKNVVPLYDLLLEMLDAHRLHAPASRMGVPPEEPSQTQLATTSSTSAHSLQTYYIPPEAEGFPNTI
# Sequence of Peroxisome proliferator-activated receptor gamma (Homo sapiens) (P37231 whole entry, looked up): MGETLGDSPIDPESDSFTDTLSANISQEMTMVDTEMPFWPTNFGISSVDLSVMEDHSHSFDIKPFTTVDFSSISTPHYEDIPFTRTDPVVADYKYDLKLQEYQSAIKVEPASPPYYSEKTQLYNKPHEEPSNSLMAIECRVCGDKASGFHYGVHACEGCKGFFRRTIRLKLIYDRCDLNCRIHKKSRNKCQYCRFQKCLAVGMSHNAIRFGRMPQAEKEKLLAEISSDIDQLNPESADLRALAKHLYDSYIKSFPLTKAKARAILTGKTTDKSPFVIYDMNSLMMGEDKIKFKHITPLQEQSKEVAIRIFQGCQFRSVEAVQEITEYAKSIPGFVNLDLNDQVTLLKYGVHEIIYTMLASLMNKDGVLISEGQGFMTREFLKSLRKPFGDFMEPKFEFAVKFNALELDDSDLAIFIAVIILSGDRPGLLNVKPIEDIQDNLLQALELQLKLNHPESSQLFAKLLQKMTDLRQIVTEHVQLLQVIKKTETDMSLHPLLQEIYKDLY
# Sequence of human Norepinephrine Transporter (NET), SLC6A2 (gene 6530) (P23975 whole entry, looked up): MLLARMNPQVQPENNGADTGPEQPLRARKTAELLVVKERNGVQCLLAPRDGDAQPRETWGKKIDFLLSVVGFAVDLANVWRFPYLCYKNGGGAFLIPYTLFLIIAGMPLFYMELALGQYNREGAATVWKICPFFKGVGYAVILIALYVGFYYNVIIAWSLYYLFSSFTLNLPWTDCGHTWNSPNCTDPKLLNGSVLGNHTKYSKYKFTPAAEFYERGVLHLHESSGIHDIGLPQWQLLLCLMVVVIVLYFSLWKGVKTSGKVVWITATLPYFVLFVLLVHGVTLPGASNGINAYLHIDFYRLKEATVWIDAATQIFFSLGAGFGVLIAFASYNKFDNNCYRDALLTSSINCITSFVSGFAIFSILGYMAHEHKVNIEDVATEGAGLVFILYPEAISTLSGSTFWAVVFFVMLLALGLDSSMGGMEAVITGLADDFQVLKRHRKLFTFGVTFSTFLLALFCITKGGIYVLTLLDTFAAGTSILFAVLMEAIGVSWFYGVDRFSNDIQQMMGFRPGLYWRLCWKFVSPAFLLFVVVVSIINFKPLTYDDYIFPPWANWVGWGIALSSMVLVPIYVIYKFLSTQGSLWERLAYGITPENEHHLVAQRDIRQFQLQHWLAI
# Sequence of Agonist Androgen Response Element (ARE), AR (gene 367) (P10275 whole entry, looked up): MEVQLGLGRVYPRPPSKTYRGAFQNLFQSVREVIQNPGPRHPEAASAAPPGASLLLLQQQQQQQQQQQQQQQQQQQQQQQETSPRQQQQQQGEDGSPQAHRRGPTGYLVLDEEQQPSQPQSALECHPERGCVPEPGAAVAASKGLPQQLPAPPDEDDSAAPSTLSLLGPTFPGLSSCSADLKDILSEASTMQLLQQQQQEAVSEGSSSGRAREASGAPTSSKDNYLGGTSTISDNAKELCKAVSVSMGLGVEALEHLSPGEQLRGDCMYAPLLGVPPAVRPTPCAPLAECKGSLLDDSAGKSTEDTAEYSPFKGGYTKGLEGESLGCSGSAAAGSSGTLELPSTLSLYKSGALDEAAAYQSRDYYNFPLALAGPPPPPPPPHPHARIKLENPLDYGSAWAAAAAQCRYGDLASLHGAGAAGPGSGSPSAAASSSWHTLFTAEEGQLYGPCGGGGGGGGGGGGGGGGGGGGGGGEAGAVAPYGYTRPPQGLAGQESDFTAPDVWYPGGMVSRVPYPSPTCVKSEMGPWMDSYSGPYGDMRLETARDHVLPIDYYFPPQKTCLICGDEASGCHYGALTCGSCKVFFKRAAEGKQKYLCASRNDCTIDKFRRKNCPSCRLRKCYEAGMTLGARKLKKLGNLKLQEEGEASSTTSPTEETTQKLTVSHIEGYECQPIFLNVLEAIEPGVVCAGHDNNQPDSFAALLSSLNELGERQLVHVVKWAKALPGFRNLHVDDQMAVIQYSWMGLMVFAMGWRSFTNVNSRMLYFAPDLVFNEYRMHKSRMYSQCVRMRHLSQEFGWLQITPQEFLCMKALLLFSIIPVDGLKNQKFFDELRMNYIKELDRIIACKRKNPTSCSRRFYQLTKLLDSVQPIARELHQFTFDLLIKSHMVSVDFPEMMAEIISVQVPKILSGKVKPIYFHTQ
# Sequence of Estrogen receptor beta (Homo sapiens) (Q92731 whole entry, looked up, the tested form may be a part): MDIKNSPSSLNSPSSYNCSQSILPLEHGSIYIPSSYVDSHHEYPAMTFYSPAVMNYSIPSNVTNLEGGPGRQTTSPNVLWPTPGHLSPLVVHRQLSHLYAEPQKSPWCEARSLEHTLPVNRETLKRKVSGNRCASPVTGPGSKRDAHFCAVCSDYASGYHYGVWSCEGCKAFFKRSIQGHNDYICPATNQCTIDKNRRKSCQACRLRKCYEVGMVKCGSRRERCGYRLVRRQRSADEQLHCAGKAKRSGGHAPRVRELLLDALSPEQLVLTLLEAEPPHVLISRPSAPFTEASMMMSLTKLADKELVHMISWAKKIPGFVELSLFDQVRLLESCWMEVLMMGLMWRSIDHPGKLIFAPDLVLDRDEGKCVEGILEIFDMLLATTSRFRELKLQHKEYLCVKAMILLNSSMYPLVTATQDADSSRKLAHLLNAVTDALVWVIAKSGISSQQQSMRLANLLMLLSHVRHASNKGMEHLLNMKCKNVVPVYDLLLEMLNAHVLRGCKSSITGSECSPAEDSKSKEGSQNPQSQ
# Sequence of human Peroxisome Proliferator-activated Receptor alpha (PPARa), PPARA (gene 5465) (Q07869 whole entry, looked up): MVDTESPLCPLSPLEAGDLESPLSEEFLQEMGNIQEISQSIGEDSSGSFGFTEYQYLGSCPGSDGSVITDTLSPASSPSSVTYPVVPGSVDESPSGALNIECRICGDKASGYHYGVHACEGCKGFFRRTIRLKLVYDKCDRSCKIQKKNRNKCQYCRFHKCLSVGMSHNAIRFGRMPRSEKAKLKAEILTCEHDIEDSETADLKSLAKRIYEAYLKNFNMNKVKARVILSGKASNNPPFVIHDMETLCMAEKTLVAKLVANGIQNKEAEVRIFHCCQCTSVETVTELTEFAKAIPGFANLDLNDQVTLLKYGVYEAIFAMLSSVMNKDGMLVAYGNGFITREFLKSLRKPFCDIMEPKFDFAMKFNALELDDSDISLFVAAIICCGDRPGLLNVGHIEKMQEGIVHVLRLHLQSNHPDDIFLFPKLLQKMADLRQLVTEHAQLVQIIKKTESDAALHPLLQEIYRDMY
compound,measurement,setting,value
c1ccc2c(c1)Nc1ccccc1S2,outcome,[1],inactive
same,outcome,[2],inactive
same,outcome,[3],inactive
same,AC50,[4],6.58 µM (active)
same,outcome,[5],inactive
same,outcome,[6],inactive
CCOS(=O)(=O)OCC,outcome,[3],inactive
same,outcome,[5],inactive
same,outcome,[6],inactive
Nc1cc2c3c(c1)C(c1ccccc1)=N[C@@H](NC(=O)c1cccnc1)C(=O)N3CC2,outcome,PGR (gene 5241),inactive
same,outcome,[5],inactive
same,outcome,[6],inactive
CCCCN(CC)C(=O)SCCC,outcome,[3],inactive
same,outcome,[7],inactive
same,outcome,[8],inactive
same,outcome,[5],inactive
same,outcome,[6],inactive
CCNc1nc(Cl)nc(NC(C)(C)C)n1,AC50,[3],0.0134 µM (active)
same,outcome,[7],inactive
same,outcome,[8],inactive
same,outcome,[5],inactive
same,outcome,[6],inactive
CCCCOCCOP(=O)(OCCOCCCC)OCCOCCCC,outcome,[1],inactive
same,outcome,[5],inactive
same,outcome,[6],inactive
O=P(Oc1ccccc1)(Oc1ccccc1)Oc1ccccc1,outcome,[9],inactive
same,outcome,[10],inactive
same,AC50,[11],18.8 µM (active)
same,AC50,[3],0.00229 µM (active)
same,AC50,[12],11.3 µM (active)
same,AC50,[6],12.4 µM (active)
ClC1=C(Cl)C2(Cl)C3C(Cl)C(Cl)CC3C1(Cl)C2(Cl)Cl (stereo not drawn),outcome,[9],inactive
same,outcome,[13],inactive
same,outcome,[3],inactive
same,outcome,[14],inactive
same,outcome,[7],inactive
same,outcome,[8],inactive
same,outcome,[5],inactive
same,outcome,[6],inactive
CC(C)Nc1ccc(Nc2ccccc2)cc1,AC50,[13],25 µM (active)
same,AC50,[11],25 µM (active)
same,AC50,[12],1.69 µM (active)
same,AC50,[4],2.93 µM (active)
Cc1cc(C)c(C(=O)P(=O)(c2ccccc2)c2ccccc2)c(C)c1,AC50,[12],13.6 µM (active)
same,outcome,[4],inactive
Cc1ccc2c(c1N)C(=O)c1ccccc1C2=O,AC50,[4],12.2 µM (active)
CC(Cc1ccc(OCC(=O)O)cc1)NCC(O)c1csc(C(F)(F)F)n1 (stereo not drawn),outcome,[15],inactive
same,outcome,[5],inactive
same,outcome,[6],inactive
CCOc1ccc(C(C)(C)COCc2cccc(Oc3ccccc3)c2)cc1,outcome,[5],inactive
same,outcome,[6],inactive
CCC1(c2ccccc2)C(=O)N=C(O)NC1=O (stereo not drawn),outcome,[4],inactive
same,outcome,[5],inactive
same,outcome,[6],inactive
[N-]=[N+]=[N-],outcome,[8],inactive
same,outcome,[6],inactive
ClC(Cl)c1ccccc1,outcome,[3],inactive
same,outcome,[6],inactive
Oc1ccccc1Br,outcome,[4],inactive
Clc1ccc(Oc2ccccc2)cc1,outcome,[12],inactive
c1cc2c3c(cccc3c1)CC2,outcome,[8],inactive
same,outcome,[5],inactive
same,outcome,[6],inactive
